# Data as given in PubChem BioAssay AID488969 (Vanderbilt High Throughput Screening Facility, 2010).
# In all, about 110,000 compounds were measured (“z-score”: median about -0.1, highest 2% from about 2 on). The entries come from a sample that favours the highest values as a whole. Active and inactive are the calls of the source.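 The calls were made as follows: active = z-score in the third read window above 3 or below -3; inactive = the rest.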
# Target: Metabotropic glutamate receptor 8 (Rattus norvegicus) (UniProt P70579)
# Experiment: mGluR8 Gi/Go-coupled signaling modulation – cell-based, rat, thallium flux, HTS, primary screen (AID 488969)
# Details: HEK293 rat mGluR8, GIRK (G protein-gated inwardly rectifying potassium channel) thallium flux, FluoZin2; at 10 µM; stronger effect = higher value; submaximal glutamate (EC20) added with thallium
# Chain of Metabotropic glutamate receptor 8 (Rattus norvegicus) (P70579 whole entry, looked up): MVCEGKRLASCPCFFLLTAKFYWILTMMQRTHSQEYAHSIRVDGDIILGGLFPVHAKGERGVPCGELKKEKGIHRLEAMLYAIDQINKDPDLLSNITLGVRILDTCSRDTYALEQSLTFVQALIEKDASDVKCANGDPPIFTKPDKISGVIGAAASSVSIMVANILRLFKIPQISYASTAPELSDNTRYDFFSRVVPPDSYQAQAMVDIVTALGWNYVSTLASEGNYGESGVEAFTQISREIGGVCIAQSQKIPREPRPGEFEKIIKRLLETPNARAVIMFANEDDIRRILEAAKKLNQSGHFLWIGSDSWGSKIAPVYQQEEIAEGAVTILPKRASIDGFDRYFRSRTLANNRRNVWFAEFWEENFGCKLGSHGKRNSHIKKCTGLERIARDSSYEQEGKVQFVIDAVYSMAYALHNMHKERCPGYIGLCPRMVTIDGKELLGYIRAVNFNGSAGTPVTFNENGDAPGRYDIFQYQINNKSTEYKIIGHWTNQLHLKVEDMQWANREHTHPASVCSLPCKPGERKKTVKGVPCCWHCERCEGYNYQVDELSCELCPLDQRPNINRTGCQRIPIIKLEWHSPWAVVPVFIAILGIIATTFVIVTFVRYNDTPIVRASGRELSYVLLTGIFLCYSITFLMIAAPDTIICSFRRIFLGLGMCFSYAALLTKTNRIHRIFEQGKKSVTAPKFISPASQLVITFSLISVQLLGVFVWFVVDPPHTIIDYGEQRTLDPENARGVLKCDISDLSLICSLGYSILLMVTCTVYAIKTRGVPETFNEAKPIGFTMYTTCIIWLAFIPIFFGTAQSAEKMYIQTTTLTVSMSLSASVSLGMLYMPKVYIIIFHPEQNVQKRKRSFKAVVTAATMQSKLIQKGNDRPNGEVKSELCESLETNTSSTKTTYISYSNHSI
row,Compound,z-score
1,Cc1cc(C)cc(NC(=O)CN(C)S(=O)(=O)c2cnc[nH]2)c1,-0.129
2,CC(=O)N(C)c1nnc(-c2ccccn2)s1,-0.0164
3,CCn1c(SCC(=O)N2CCCC2)nnc1-c1ccc(N)cc1,0.183
4,CCOC(=O)c1sc(Nc2nc3c(OC)cccc3s2)cc1C,-0.137
5,S=c1[nH]nc(Cc2ccccc2)n1-c1ccccc1,0.938
6,CC(=O)Nc1ccc(S(=O)(=O)NNC(=O)c2cc3c4ccccc4n(C)c3s2)cc1,-0.78
7,O=C(NCc1cc(C(F)(F)F)cc(C(F)(F)F)c1)C1CC(c2c(Cl)cccc2Cl)=NO1 (centres undefined),-0.111
8,CCC1(c2ccc(Cl)cc2)NC(=S)N(c2ccccc2)N1 (centres undefined),4.78 (active)
9,CC(=O)c1ccc(Sc2ccc(C(C)=O)cc2)cc1,-0.316
10,CC1(C)CC(=O)C(N=Nc2ccc(Cl)cc2)=C(O)C1,-0.154
11,O=C(Cc1ccccc1)Nc1c(C(=O)N2CCCCCC2)cnn1-c1ccccc1,-0.477
12,COc1ccc(-c2oc3ncnc(NCCN4CCOCC4)c3c2-c2ccc(OC)cc2)cc1,-0.338
13,N=c1c2c(-c3ccccc3)c(-c3ccccc3)n(Cc3ccccc3)c2ncn1CCCO,4.35 (active)
14,Nc1nc(SCC(=O)NC2CCCC2)[nH]c(=O)c1-c1ccccc1,-0.603
15,CCOC(=O)c1c(-c2cccs2)csc1NC(=O)CNCCN1CCOCC1,-0.205
16,Cc1nc2nc(-c3ccco3)[nH]n2c(=O)c1Cc1ccccc1,-1.16
17,CCCCNc1c2c(nc3c(-c4ccccc4)c(C)nn13)CCC2,-0.294
18,Cc1ccc2nc3sc(C(=O)N4CCCc5ccccc54)c(N)c3cc2c1,0.484
19,CCOC(=O)c1c(C)n(-c2ccc(C)cc2)c2c(CC(C)=O)c(Br)c(OC)c(O)c12,-0.0818
20,O=C(CSc1nnc(-c2ccco2)n1-c1ccccc1)N1CCc2ccccc21,0.00192
21,Cc1c(Cl)cccc1NC(=S)/C(=C(\[O-])c1ccc(Cl)s1)[n+]1ccccc1,2.24
22,O=C(Oc1cccc2cccnc12)c1cccs1,-0.532
23,COc1ccc(/C=C(/C(=O)c2ccc(Cl)cc2Cl)n2cncn2)cc1,0.0171
24,CCNC(=S)NNC(=O)c1cccs1,-0.146
25,O=C(CSc1nc2cc(Cl)ccc2s1)NC1CCCc2ccccc21 (centres undefined),-0.115
26,O=C(CCc1nc(-c2ccc(Cl)cc2)no1)OCc1ccc(Br)cc1,-0.0119

row,Compound,z-score
1,Cc1ccc(OCc2nnc(SCC(=O)N3CCc4ccccc43)n2C)cc1,-0.358
2,Fc1cccc2sc(Nc3nc4ccccc4s3)nc12,2.21
3,S=C(Nc1ccc(Cl)cc1)c1sc(N2CCCCC2)nc1N1CCOCC1,-0.435
4,CC1CCN(c2oc(-c3ccccc3F)nc2C#N)CC1,2.57
5,Cn1c(-c2ccccc2O)cc2ccccc21,0.085
6,O=C1C2ON(c3ccccc3)C(c3ccncc3)C2C(=O)N1c1ccc(N2CCOCC2)cc1 (centres undefined),-0.522
7,CCOC(=O)N1CCN(C(=O)C2CCN(S(=O)(=O)c3ccccc3)CC2)CC1,-0.151
8,CCC(=O)Nc1ccc(NC(=S)Nc2ccccc2)cc1,-0.362
9,Cc1cc(C)cc(NC(=O)C(Nc2ccccc2)c2ccccc2)c1 (centres undefined),0.168
10,Cc1ccc(-n2c(SCC(=O)Nc3cccc(S(=O)(=O)NC4=NCCCCC4)c3)nc3ccccc3c2=O)cc1,-0.48
11,COc1cccc(/C=N/n2cnc3ccccc32)c1OC,-0.147
12,CCc1ccc2c(c1)c1nnc(NN)nc1n2CC,-0.278
13,COc1cccc(/C=c2\s/c(=C/C(=O)c3ccc(C)cc3)[nH]c2=O)c1OC,1.51
14,O=C(CN1C(=O)/C(=C/c2ccccc2F)Oc2ccccc21)N1CCN(c2ccccn2)CC1,6.44 (active)
15,CC1CCN(c2ccccc2NC(=S)NC(=O)c2ccc(-c3cccc([N+](=O)[O-])c3)o2)CC1,0.191
16,Cc1noc(C)c1C(=O)N1CCN(CCc2ccccc2)CC1,-0.189
17,CCOC(=O)CC(=O)Nc1ccc(C)cc1,-0.33
18,CCn1c(NC(C)=O)nc2ccccc21,-0.0713
19,Cc1ccc(C)c(NC(=S)NNC(=O)c2csc(C)c2C)c1,2.09
20,O=C(C1CCCCC1)N1CCCC(c2nc3c(nnn3Cc3ccccc3)c(=O)[nH]2)C1 (centres undefined),2.1
21,CC(C)n1c(O)c(N=Nc2ccccn2)c2ccccc21,2.21
22,COc1ccc(C(=O)Cn2c(Br)nc3c2c(=O)n(C)c(=O)n3C)cc1OC,-0.137
23,c1ccc(-n2cccc2CNC2CCCCC2)cc1,2.02
24,CCNC(=O)CSc1nc2cc([N+](=O)[O-])ccc2n1-c1cccc(C(F)(F)F)c1,-0.0324
25,CCn1nc(C(=O)N2CCN(Cc3ccc4c(c3)OCO4)CC2)c2ccccc2c1=O,-0.474
26,O=C(O)c1cc2c(ccc3ccccc32)[nH]1,-0.467

row,Compound,z-score
1,COc1ccc(C(=O)CSc2nnc(-c3ccc(C)cc3)o2)cc1,2.18
2,CC(C)[C@H](NC(=O)c1ccccc1)C(=O)OCC(=O)N1CCCc2ccccc21,0.0154
3,S=C1Nc2cc(Cl)ccc2Sc2ccccc21,11.3 (active)
4,Cc1cccc(NC(=S)NC(=O)CCc2ccccc2)c1,2.74
5,CCN=c1scc(-c2cccs2)n1/N=C/c1cc(OC)ccc1O,2.02
6,Cc1cc(C)nc(NC(=O)CCC2CCCC2)c1,-0.0409
7,CCCCc1c(O)nc2sccn2c1=O,-0.251
8,Cc1ccc(-n2c(C)nnc2SCC(=O)N2CCc3ccccc3C2)cc1,-0.994
9,CCCOC(=O)c1ccc(NS(=O)(=O)c2cccs2)cc1,0.0163
10,CCn1c(SCC(=O)Nc2ccc(N3CCOCC3)c(Cl)c2)nnc1-c1ccc(N)cc1,2.78
11,CCOc1ccc(N2C(=O)/C(=C/c3cccs3)N(CC(=O)OC)C2=S)cc1,-0.17
12,Cc1cccc(NC(=S)N2CCC(C(=O)c3ccc(F)cc3)CC2)c1C,5.76 (active)
13,CSc1nc2ccccc2cc1/C=C(\C#N)c1ccccc1,0.0152
14,COc1cccc(C(=O)Nc2nc(-c3ccccc3)c(-c3ccccc3)o2)c1,7.83 (active)
15,COc1ccc(NC(=O)/C(Cl)=C(/Cl)S(=O)(=O)Cc2ccc(C)cc2)cn1,-0.418
16,CC1CN(C(=O)CSc2nc(-c3ccc(F)cc3)cs2)CC(C)O1 (centres undefined),-0.898
17,O=C(CSCCO)Nc1ccccc1,3.04 (active)
18,CCC(=O)Nc1ccc(Cl)c(NC(=O)C(C)C)c1,0.418
19,COC(=O)c1c(NC(=O)c2ccco2)sc2c1CCC2,-0.464
20,Cc1ccc(OCC(=O)N2N=C(c3cccnc3)CC2(O)C(F)(F)F)cc1C (centres undefined),-0.105
21,CCSc1nnc(NC(=O)C2Cc3ccccc3CN2S(=O)(=O)CC)s1 (centres undefined),0.295
22,O=C(CCc1ccccc1)NNC(=S)NC(=O)c1ccc(Cl)cc1,3.03 (active)
23,CCNC(=S)NNC(=O)c1cc(-c2cccc(C)c2)nc2ccccc12,0.214
24,Cc1cccc(OCCn2c(=O)sc3ccccc32)c1,-0.343
25,CC(NC(=O)c1ccc(-c2cc(C(F)(F)F)ccc2Cl)o1)c1ccccc1 (centres undefined),-0.132
26,Cc1cccc(C(C)C)c1NC(=O)c1ccc(CN(c2ccccc2)S(=O)(=O)c2ccccc2)cc1,-0.0858

row,Compound,z-score
1,COc1ccc(C(=O)NCc2nnc(SCC(=O)NCc3ccc(F)cc3)o2)cc1,-0.134
2,FC(F)(F)c1ccc(Cl)c(NC(=S)N/N=C/c2ccccc2C(F)(F)F)c1,1.14
3,C/C(=N\NC(=O)c1csc(C)c1C)c1ccco1,0.816
4,CNc1c([N+](=O)[O-])cnn1-c1ccc(Cl)cc1Cl,-0.197
5,Cc1ccc(Cn2c(=N)n(CC(O)COc3ccccc3)c3ccccc32)cc1 (centres undefined),2.98
6,CC(C)COC(=O)c1cccc2c1-c1ccccc1/C2=N\O,-0.108
7,CCOC(=O)c1cnc2c(Cl)cccc2c1NCCN(C)C,0.313
8,CCOc1ccc(N/C(=C(/C(Cl)=C(Cl)Cl)[N+](=O)[O-])n2cncn2)cc1,-0.895
9,COc1ccc(C(=O)NC(=S)NC(C)(C)C)cc1Br,0.436
10,COC(=O)c1ccc(NC(=S)Nc2ccccc2)cc1,0.0759
11,COc1ccc(C2C3=C(CC(C)(C)CC3=O)Oc3ncn(CCO)c(=N)c32)cc1OC (centres undefined),0.234
12,Cc1ccc2oc(=O)c(/C=C(\O)c3sc(C)nc3C)nc2c1,-0.168
13,Cc1c2ccccc2nc2c(F)c(NCCO)c(F)c(F)c12,-0.746
14,Cc1noc(C)c1S(=O)(=O)N1CCC(C(=O)N2CCN(C(=O)c3ccco3)CC2)CC1,-0.53
15,COC(=O)Cn1c(=NC(=O)c2ccc(OC)c(OC)c2)sc2cc(OC)ccc21,-0.167
16,O=C(CSc1nnc(-c2ccc(F)cc2)o1)Nc1ccccc1N1CCOCC1,-0.906
17,Cc1cc(N/C=C\c2nnnn2-c2ccccc2)no1,-0.374
18,O=C(CSC1=NS(=O)(=O)c2ccccc21)Nc1ccccc1,-0.326
19,S=C(Nc1cccc(Cl)c1Cl)Nn1cnnc1,-0.236
20,COc1cc2[nH]c(=S)n(Cc3ccco3)c(=O)c2cc1OC,-0.209
21,CCOC(=O)N1CCC(NC(=O)c2cc3c(=O)n(C)c4ccccc4c3n2C)CC1,-0.597
22,COc1ccc(/C=N/NC(=O)CSc2nnc(C)n2-c2ccccc2)c(OC)c1OC,-0.14
23,CCOCCCNC(=O)Cc1c(C(=O)O)[nH]c2ccc(Cl)cc12,0.12
24,O=C(c1ccc2c(=O)n(Cc3ccco3)c(=S)[nH]c2c1)N1CCN(Cc2ccccc2)CC1,0.611
25,Cc1c(NC(=O)C(=O)/C=C(\O)c2ccc(Br)cc2)c(=O)n(-c2ccccc2)n1C,-0.237
26,CC1CCC(NC(=O)Cn2cc3c(n2)CCCC3)CC1 (centres undefined),2.79
